This is an account of results in PubChem BioAssay AID651597 (National Center for Advancing Translational Sciences (NCATS), 2012).

The whole screen tested about 1,100 compounds, of which about 390 (35%) were called active. Another 30% or so got no clear call; they are omitted. Calls come from the whole dose curve; as a rule, active = well fitted inhibition curve with a large enough effect; inconclusive = small, poorly fitted or top-dose-only effect; inactive = flat fitted curve, though single readings scatter. This is one part of the list.
Potency is the fitted concentration of half-maximal effect.

This experiment deals with Luciferin 4-monooxygenase (Photinus pyralis) (UniProt P08659). As to the kind of experiment: qHTS of Nrf2 Activators: Hit Validation in Secondary FLuc Assay. Note: nearly all actives have a fitted effect of over 65% in size. The conditions noted are these: firefly luciferase inhibition counter-screen, luminescence; series mostly up to 57.5 µM. From the text:
Many diseases have some form of oxidative stress injury and ties to inflammation, causing a host of problems for the patient. The antioxidant response element (ARE) plays an important role in alleviating the harmful effects of oxidative stress. The antioxidant response element (ARE) is a transcriptional regulatory element involved in the activation of genes coding for a number of antioxidant proteins and detoxifying enzymes. These enzymes work in concert to protect tissues from oxidative insults and chemical toxicities in human hepatocytes and immune cells. The protective effects of ARE activation are primarily triggered through Nrf2 (NF-E2-related factor) binding to and activating AREs. It is known that Nrf2 controls the production of over 250 antioxidant and detoxification proteins (Hu et al., 2006), thereby protecting tissues by increasing cellular antioxidant content and suppressing inflammatory signaling pathways. The transcription factor Nrf2 is a central link between oxidative chemicals, such as phenolic antioxidants and electrophilic compounds, and the activation of ARE. Nrf2 levels are constitutively low as a consequence of its interaction with Keap1, which targets its degradation (Zipper and Mulcahy, 2002). Electrophiles react with key cysteine residues in Keap1, releasing Nrf2 and allowing its translocation to the nucleus. Once within the nucleus, Nrf2 complexes with coactivators such as p300, and binds to the AREs to induce gene transcription of cytoprotective enzymes, resulting in the prevention of toxicity. Activation of Nrf2 protects tissues by increasing cellular antioxidant content and suppressing inflammatory signaling pathways. Identifying novel and potent Nrf2 activators by using the AREc32 cell line to detect ARE activation by small molecules will lead to the identification and development of probes to study protective pathways in multiple tissues. These specific probes are essential to study the ARE pathway, and eventually to determine whether this pathway does activate genes that could protect against a host of diseases, including cardiovascular diseases, obesity, diabetes, Alzheimer's, and Parkinson's disease.
This project's aim is to identify novel and potent Nrf2 activators by using the AREc32 cell line to detect ARE activation by small molecules, which will lead to the identification and development of probes to study the ARE pathway. In this counter assay, we aim to identify false positive as identified from this primary assay using an FLuc assay with an inhibiting read-out.
NIH Chemical Genomics Center [NCGC]
NIH Molecular Libraries Probe Centers Network [MLPCN]
Assay Submitter (PI): Curtis Klaassen, University of Kansas Medical Center
Assess whether an activator in the primary assay potentially causes such activation by inhibitor-induced stabilization of the firefly luciferase reporter enzyme by determining whether it inhibits firefly luciferase in the presence of Km concentrations of its substrates (ATP and D-luciferin).
Background: In qHTS, concentration-response curves come from the screen itself.
In the case of `Cc1cccc(C(=O)Nc2nnc(SCC(=O)NCc3ccco3)s2)c1`, the Potency was 2.39 µM (active).

In the case of `Clc1ccccc1Nc1ncnc(-n2cccc2)n1`, the Potency was 2.13 µM (active).

`CC(=CCOc1ccc2ccc(=O)oc2c1)C1=CC(=O)C(C)(C)O1`: the Potency entry was “inactive”.

On to `O=C(O)c1ccc([N+](=O)[O-])c([N+](=O)[O-])c1`, for which the Potency result is “inactive”.

In the case of `NC(=O)c1c(NC(=O)c2ccccc2F)sc2c1CCC2`, the Potency is 1.35 µM (active).

Consider `Cn1c(O)c(N=Nc2ccc(S(=O)(=O)N3CCOCC3)cc2)c(=O)n(C)c1=O`, for which the Potency entry is “inactive”.

On to `O=C(Nc1ccc(Cl)c(Cl)c1)c1ccco1`, for which the Potency is 9.53 µM (active).

Consider `CCOc1ccc(-n2c(O)c(N=Nc3ccc([N+](=O)[O-])cc3)c(=O)[nH]c2=O)cc1`, for which the Potency result was “inactive”.

`O=C1c2ccccc2-c2cc3ccccc3cc21`: the Potency is 4.78 µM (active).

For the compound `Clc1cccc(/C=N\Nc2nccs2)c1`, the Potency was 4.78 µM (active).

For the compound `Fc1cccc(F)c1-c1nc(-c2ccc(Cl)cc2)no1`, the Potency is 2.13 µM (active).
